Test results: PubChem BioAssay (EPA / NIEHS)
Calls of active or inactive are those of the source. The calls were made as follows: active = hit-call score of the fitted dose curve at least 0.9, where 1 is the maximum; inactive = score below 0.9.

molecular target: Retinoic acid receptor alpha (Homo sapiens) (UniProt P10276); assay: ATG_DR5_RAR_CIS: Attagene CIS-FACTORIAL HepG2 Assay for human Retinoic Acid Receptor Alpha (RARE), DR5 submotif (AID 2282934); details: HepG2 Attagene cis-factorial RARE DR5 reporter, mRNA; actives raise or lower the signal;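 as to AC50: reporter responds to endogenous RAR alpha beta and gamma in HepG2 not RARA alone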
Sequence (P10276 whole entry, looked up): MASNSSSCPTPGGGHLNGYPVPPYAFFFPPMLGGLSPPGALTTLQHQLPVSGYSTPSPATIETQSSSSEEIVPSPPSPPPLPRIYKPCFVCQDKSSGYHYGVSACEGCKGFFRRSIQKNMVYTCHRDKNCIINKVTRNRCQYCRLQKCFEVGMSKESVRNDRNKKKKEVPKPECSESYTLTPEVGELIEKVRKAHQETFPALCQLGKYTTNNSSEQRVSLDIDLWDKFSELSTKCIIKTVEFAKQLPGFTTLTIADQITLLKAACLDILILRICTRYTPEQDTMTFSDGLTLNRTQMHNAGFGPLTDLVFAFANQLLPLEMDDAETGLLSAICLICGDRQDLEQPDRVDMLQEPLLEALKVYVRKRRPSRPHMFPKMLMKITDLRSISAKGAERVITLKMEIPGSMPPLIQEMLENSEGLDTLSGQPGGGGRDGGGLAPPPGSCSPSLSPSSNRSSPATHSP
Method: ATG_CIS is a cell-based, multiplexed-readout assay that uses HepG2, a human liver cell line, with measurements taken at 24 hours after chemical dosing in a 24-well plate.ATG_DR5_RAR_CIS is one of 52 assay component(s) measured or calculated from the ATG_CIS assay. It is designed to make measurements of mRNA induction, a form of inducible reporter, as detected with fluorescence intensity signals by Reverse transcription polymerase chain reaction (RT-PCR) and Capillary electrophoresis technology.Data from the assay component ATG_DR5_RAR_CIS was analyzed into 1 assay endpoint. This assay endpoint, ATG_DR5_CIS, was analyzed with bidirectional fitting relative to DMSO as the negative control and baseline of activity. Using a type of inducible reporter, measures of mRNA for gain or loss-of-signal activity can be used to understand the reporter gene at the transcription factor-level as they relate to the gene RARA and RARB and RARG. Furthermore, this assay endpoint can be referred to as a primary readout, because this assay has produced multiple assay endpoints where this one serves a reporter gene function. To generalize the intended target to other relatable targets, this assay endpoint is annotated to the nuclear receptor intended target family, where the subfamily is non-steroidal.
Human liver HepG2 cells are transiently transfected with multiple reporter transcription units (MRTUs) in 6-well plates using FuGene 6 reagent (Roche; 3 ml FuGene/1 mg DNA). The MRTU constructs are regulated by a cis-regulating element (promoter). […] A major difference between the CIS and TRANS system is that in CIS activities of endogenous TFs are measured, whereas the TRANS assay evaluates changes in activities of exogenous, chimeric NR-Gal4 proteins. […] At the end of 24 hour incubation, total RNA was isolated using TriZol reagent (Invitrogen). The isolated RNA is then reverse-transcribed using oligo(dT) primer and Mo-MLV reverse transcriptase (Invitrogen) with DNAse I (Ambion) treatment for 30 min. The one-tenth of the produced cDNA was amplified by PCR using Taq DNA polymerase (Invitrogen) and two reporter sequence-specific primers. The PCR products were fluorescently labeled by primer extension with 6-arboxyfluorescein (6-FAM) 5'-labeled reporter sequence-specific primer (2 min at 95 C, 20 s at 68 C and 10 min at 72 C) and these products were digested with 5U of HpaI (New England Biolabs) for 2h at 37 C. The fragments were purified using Qiaquick PCR columns (Qiagen), analyzed on an ABI 3130xL genetic analyzer (Applied Biosystems) with peak positions identified by using a set of X-rhodamine (ROX)-labeled MapMarker1000 molecular weight standards (BioVentures). The raw capillary electrophoresis data was processed using Attagraph software (Attagene).

Row | Compound | outcome | AC50
1 | CC(O)C#CC(C)O (stereo not given) | inactive | –
2 | F[Si-2](F)(F)(F)(F)F | inactive | –
3 | CC(C)OC=O | inactive | –
4 | CCCCOC(=O)[C@H](C)O | inactive | –
5 | O=C(c1ccccc1)c1ccc(O)cc1O | inactive | –
6 | OCCC(O)CO (stereo not given) | inactive | –
7 | CSc1ccc(O)cc1C | inactive | –
8 | CCCCCCCC/C=C\CCCCCCCC(=O)N(C)CC(=O)O | inactive | –
9 | O=C=NCc1cccc(CN=C=O)c1 | inactive | –
10 | Nc1cc([N+](=O)[O-])cc(Cl)c1O | inactive | –
11 | CCCCCCCCCc1ccc(OCCO)cc1 | inactive | –
12 | CCC(C)CO (stereo not given) | inactive | –
13 | CN1CN(C)CN(C)C1 | inactive | –
14 | CCn1c2ccccc2c2ccccc21 | – | 25.8 µM (active)
15 | CO[Si](CCCOCC1CO1)(OC)OC (stereo not given) | inactive | –
16 | C[Si](C)O[Si](C)C | inactive | –
17 | C=CC(=O)OCC(F)(F)C(F)(F)C(F)(F)COC(=O)C=C | inactive | –
18 | NCC(F)(F)C(F)(F)C(F)(F)C(F)(F)C(F)(F)C(F)(F)C(F)(F)C(F)(F)F | inactive | –
19 | COC(F)(C(F)F)C(F)(F)F (stereo not given) | inactive | –
20 | COCCC(=O)OC | inactive | –

Row | Compound | outcome | AC50
21 | O=C=Nc1cccc2c(N=C=O)cccc12 | inactive | –
22 | CCOCN(C(=O)CS(=O)(=O)O)c1c(C)cccc1CC | inactive | –
23 | Cc1ccc(O)cn1 | inactive | –
24 | O=C1OC(=O)c2ccc3c4c(ccc1c24)C(=O)OC3=O | inactive | –
25 | CCC(Cc1c(I)cc(I)c(N)c1I)C(=O)O (stereo not given) | inactive | –
26 | CCN(CC)c1ccc(C=O)c(O)c1 | inactive | –
27 | O=C(c1ccccc1)c1ccc(Cl)cc1 | inactive | –
28 | CC(C)(C)c1cc(CCC(=O)OCC(COC(=O)CCc2cc(C(C)(C)C)c(O)c(C(C)(C)C)c2)(COC(=O)CCc2cc(C(C)(C)C)c(O)c(C(C)(C)C)c2)COC(=O)CCc2cc(C(C)(C)C)c(O)c(C(C)(C)C)c2)cc(C(C)(C)C)c1O | inactive | –
29 | C[Si](Cl)(Cl)CCC(F)(F)C(F)(F)C(F)(F)C(F)(F)C(F)(F)C(F)(F)F | inactive | –
30 | O=C1c2c(O)ccc(Nc3ccc(CCO)cc3)c2C(=O)c2c([N+](=O)[O-])ccc(O)c21 | inactive | –
31 | CC1=CCC2C(=O)OC(=O)C2C1 (stereo not given) | inactive | –
32 | O=C(O)C(F)(F)C(F)(F)C(F)(F)C(=O)O | inactive | –
33 | Cc1ccc(O)c(-n2nc3ccccc3n2)c1 | inactive | –
34 | Cc1ccc([N+](=O)[O-])c(C)c1 | inactive | –
35 | C=CC(=O)OCCC(F)(F)C(F)(F)C(F)(F)C(F)(F)F | inactive | –
36 | C=CC(=O)OCC(F)(F)C(F)(F)C(F)(F)C(F)(F)C(F)(F)C(F)(F)C(F)(F)C(F)F | – | 36.9 µM (active)
37 | CCN(CC)c1ccc2c(c1)Oc1cc(N(CC)CC)ccc1C21OC(=O)c2ccccc21 | inactive | –
38 | CC(C)C(=O)OCc1ccccc1 | inactive | –
39 | CCN(CC)c1ccc(C=O)cc1 | inactive | –
40 | CCCC(=O)OCC(COC(=O)CCC)OC(=O)CCC | – | 37.5 µM (active)
